Screening data as filed in PubChem BioAssay.
LmPK inh = LmPK (Leishmania mexicana) enzyme inhibition | purified LmPK, Kinase-Glo ATP luminescence, 1 h | Potency, µM (doses to about 57.5 µM), inactives show top-dose activity change, negative = inhibition, usual class: inhibitors | 290,000 compounds, 0.37% hits | AID 1721; further: potency means the concentration at half of the fitted maximal effect; on the % scale 0 is the no-effect control and ±100 the full control effect
Target sequence (Q27686 whole entry, looked up): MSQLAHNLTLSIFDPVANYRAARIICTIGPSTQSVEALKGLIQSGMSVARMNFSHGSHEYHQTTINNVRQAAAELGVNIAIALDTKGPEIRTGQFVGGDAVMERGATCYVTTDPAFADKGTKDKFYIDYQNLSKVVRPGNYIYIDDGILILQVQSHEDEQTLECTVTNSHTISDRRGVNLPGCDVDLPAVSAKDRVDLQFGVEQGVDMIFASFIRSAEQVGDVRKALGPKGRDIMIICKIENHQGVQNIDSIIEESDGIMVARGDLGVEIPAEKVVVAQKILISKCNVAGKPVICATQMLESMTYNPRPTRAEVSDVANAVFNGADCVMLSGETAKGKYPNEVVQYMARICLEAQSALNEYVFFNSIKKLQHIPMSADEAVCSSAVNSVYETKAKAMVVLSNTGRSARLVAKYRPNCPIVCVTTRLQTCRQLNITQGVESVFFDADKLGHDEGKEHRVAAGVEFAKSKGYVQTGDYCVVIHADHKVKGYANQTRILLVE
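In 50 mM imidazole pH 7.2 with 7 mM MgCl2, LmPK (0.1 nM) turned over PEP (0.5 mM) and ADP (0.1 mM) for 1 h at room temperature. Luciferase read-out of ATP.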
TbPYK inhibitor = inhibitors of Trypanosoma brucei pyruvate kinase; Q57TT1; TbPYK enzyme, Kinase-Glo Plus ATP luminescence, 45 min; Potency, µM (series often up to 76.8 µM), for the others: top-dose activity, negative = inhibition, actives largely listed as inhibitors; 410,000 compounds, 0.12% hits; AID 624173; further: potency means the concentration at half of the fitted maximal effect; on the % scale 0 is the no-effect control and ±100 the full control effect; nearly all actives have a fitted effect of over 50% in size
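In this concentration-response screen, enzyme-free wells defined baseline while DMSO plates tracked drift. Each reaction combined TbPYK, substrate, compound and 130 uM ADP for 45 min at room temperature. Kinase-Glo Plus luminescence gave the signal.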
FBPA Giardia inh = Giardia lamblia aldolase inhibition | AID 2451 | A8B2U2 | purified Giardia FBPA | 290,000 compounds, 0.71% hits | Potency, µM (highest dose often 59.6 µM), for inactives: top-dose activity, negative = inhibition, most hits filed as inhibitors; further: potency means the concentration at half of the fitted maximal effect; on the % scale 0 is the no-effect control and ±100 the full control effect; nearly all actives have a fitted effect of over 55% in size
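40 nM FBPA preincubated 10 min at RT with compound (up to 57.5 uM final), then substrate plus GAPDH/TPI/NAD/arsenate coupling and diaphorase/resazurin added. Fluorescence read after 20 min at RT, 525/598 nm.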
Shiga toxin inh = Shiga toxin inhibition; Vero cells, Shiga toxin protein synthesis inhibition reporter; inhibition, % at 38.7 µM; 290,000 compounds, 9.2% hits; in the data active means inhibition mostly above about 28%, no sharp cut-off; inactive means mostly below about 43%; further: 0% is about no effect
RE007 growth inh = less growth of the S. pombe RE007 Vpr strain | Potency, µM (titrated, usually from 92.2 µM), without a hit: at the highest dose activity change, negative = less growth, actives largely listed as inhibitors | S. pombe RE007 Vpr strain, BacTiter-Glo ATP luminescence, 24 h | 360,000 compounds, 0.21% hits | AID 651644; active means well fitted falling curve with a large enough effect; inconclusive means small, poorly fitted or top-dose-only effect; inactive means no such curve, though single readings can be large or run the other way; further: potency means the concentration at half of the fitted maximal effect; on the % scale 0 is the no-effect control and ±100 the full control effect; nearly all actives have a fitted effect of over 50% in size
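Fission yeast RE007 carrying one integrated HIV-1 vpr copy, seeded at OD 0.01 in PMG+AL medium with 23 nL pinned compound. Grown 24 h at 30 degrees; viability read by BacTiter-Glo luminescence after 5 min.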
CHX counter = counter-screen hit for Shiga toxin inhibitors, cycloheximide. cell reporter, cycloheximide protein synthesis inhibition counterscreen. AID 2314. max response, %. 300,000 compounds, 12% hits; in the data active means max response mostly above about 13%, no sharp cut-off; inactive means mostly below about 14%; further: read at 38.3 µM for the half of the compounds with a filed dose; 0% is about no effect
An asterisk follows results filed as active; [ ] = another dose, or the depositor's remark. Many of the other results were omitted from the sample, so hits are more common in it than they were. Unless noted, the call rests on the fitted dose curve; in most records, active means well fitted curve in the direction sought with a large enough effect; inconclusive means small, poorly fitted or top-dose-only effect, or another doubt; inactive means no such curve, though single readings can be large; an effect the other way counts as inactive or inconclusive.

How did CCCCCC(=O)Nc1ccc(NC(=O)c2cc3ccccc3o2)c(OC)c1 do in these assays?
TbPYK inhibitor: -1%

Results for Cc1ccnc(NC(=O)CCNC(=O)c2ccccc2Cl)c1 ?
LmPK inh: 0%; TbPYK inhibitor: 5%; Shiga toxin inh: 124*; RE007 growth inh: 4%; CHX counter: 35*

What do the screens show for `N=C1S/C(=C\c2ccco2)C(=O)N1c1nccs1`?
LmPK inh: -4%; TbPYK inhibitor: -6%; FBPA Giardia inh: -18%; Shiga toxin inh: 59*; RE007 growth inh: -10%; CHX counter: 34*

How did CCOC(=O)CN1C(=O)CN(c2ccc(C)cc2)C1=O do in these assays?
LmPK inh: -2%; TbPYK inhibitor: 2%; FBPA Giardia inh: 4%; Shiga toxin inh: 50*; RE007 growth inh: -18%; CHX counter: 29*

What do the screens show for `Nc1ccc2oc3ccccc3c2c1`?
LmPK inh: 1%; TbPYK inhibitor: -6%; FBPA Giardia inh: inconclusive; Shiga toxin inh: 4; RE007 growth inh: -4%; CHX counter: 14

Results for CC(/C=N/NC(=O)c1ccc(Br)cc1)=C\c1ccccc1 ?
LmPK inh: 4%; TbPYK inhibitor: -4%; FBPA Giardia inh: -1%; Shiga toxin inh: 35; RE007 growth inh: -7%; CHX counter: 13

Results for Cc1cc(C)c(S(=O)(=O)N2CCC(n3c(C(F)(F)F)nc4cccnc43)CC2)c(C)c1 ?
TbPYK inhibitor: 1%

How did N#Cc1ccc(OC(=O)c2cc(-c3ccc4c(c3)OCCO4)on2)cc1 do in these assays?
TbPYK inhibitor: -2%

What do the screens show for `C/C(=N\NC(=O)c1ccncc1)c1cccc(NC(=O)c2ccc(C(C)(C)C)cc2)c1`?
LmPK inh: -1%; TbPYK inhibitor: 2%; Shiga toxin inh: 66*; RE007 growth inh: 20%; CHX counter: 27*

What do the screens show for `Cc1cc(C)c2nc(N(CCN(C)C)C(=O)c3ccc(S(=O)(=O)N(C)CC4CCCO4)cc3)sc2c1` (stereo not given)?
LmPK inh: 2%; TbPYK inhibitor: -8%; FBPA Giardia inh: inconclusive; Shiga toxin inh: 58; RE007 growth inh: 1%; CHX counter: 22*

Results for CCCCN(CC)C(=O)CSc1nc2n[nH]c(C)c2c(=N)n1-c1ccc(CC)cc1 ?
TbPYK inhibitor: 1%

What do the screens show for `O=[N+]([O-])c1ccc2nc(-c3ccccc3)cc(-c3ccccc3)c2c1`?
LmPK inh: 6%; TbPYK inhibitor: -1%; FBPA Giardia inh: 1%; Shiga toxin inh: -7; RE007 growth inh: -12%; CHX counter: -3

Results for NS(=O)(=O)c1ccc(N=Nc2c(O)c(C(=O)O)cc3ccccc23)cc1 ?
LmPK inh: -8%; TbPYK inhibitor: -13%; FBPA Giardia inh: inconclusive; Shiga toxin inh: 7; CHX counter: 4

How did CCOc1ccccc1CNC(=O)CN1C(=O)CCCc2ccccc21 do in these assays?
TbPYK inhibitor: 5%[15.4 µM]

What do the screens show for `Cc1cccc(NC(=O)c2c(C)oc3ncn(CC(C)C)c(=O)c23)n1`?
TbPYK inhibitor: 0%

What do the screens show for `CCOc1cc(/C=N/NC(=O)c2ccc(=O)n(C)c2)ccc1O`?
LmPK inh: 4%; TbPYK inhibitor: -2%; FBPA Giardia inh: 0%; Shiga toxin inh: 12; RE007 growth inh: 7%; CHX counter: -3

How did CC(COc1ccccc1)NN (stereo not given) do in these assays?
TbPYK inhibitor: 4%

How did COc1cccc(COc2cc3ccccc3nc2C)c1 do in these assays?
LmPK inh: -4%; TbPYK inhibitor: 2%; FBPA Giardia inh: -10%; Shiga toxin inh: 58*; RE007 growth inh: -22%; CHX counter: 17*

Results for O=C(CSc1nc2c([nH]c3ccccc32)c(=O)n1-c1ccccc1)N1CCCC1 ?
TbPYK inhibitor: 4%

Results for COc1cc(C=C2C(=O)c3ccccc3C2=O)ccc1O ?
LmPK inh: inconclusive; TbPYK inhibitor: inconclusive; FBPA Giardia inh: -9%; Shiga toxin inh: 78*; RE007 growth inh: -26%; CHX counter: 28*

What do the screens show for `CC(=O)c1cc(F)c(N2CCOCC2)cc1C`?
LmPK inh: -2%; TbPYK inhibitor: 0%; FBPA Giardia inh: 3%; Shiga toxin inh: 19; RE007 growth inh: -4%; CHX counter: 10

How did Nc1ccc(NC(=O)c2ccccc2)c2c1C(=O)c1ccccc1C2=O do in these assays?
LmPK inh: -7%; TbPYK inhibitor: -18%; FBPA Giardia inh: 4%; Shiga toxin inh: -4; RE007 growth inh: 0%; CHX counter: 1

Results for CCOc1ccc(N=C2NC(=O)S/C2=C\c2ccc(Cl)cc2)cc1 ?
LmPK inh: -2%; TbPYK inhibitor: -2%; FBPA Giardia inh: 9%; Shiga toxin inh: 13; RE007 growth inh: -4%; CHX counter: 1

How did COc1cc2c(cc1NC(=O)COC(=O)[C@@H](NS(=O)(=O)c1cccc(Cl)c1)C(C)C)oc1ccccc12 do in these assays?
LmPK inh: 6%; TbPYK inhibitor: 0%; FBPA Giardia inh: 0%; Shiga toxin inh: 23; CHX counter: 13*

What do the screens show for `COc1cccc(/C=N/Nc2nc3ccccc3[nH]2)c1OC`?
LmPK inh: -2%; TbPYK inhibitor: -1%; FBPA Giardia inh: 0%; Shiga toxin inh: 114*; RE007 growth inh: -25%; CHX counter: 52*

How did Cc1csc2nc(CSc3nc4ccccc4o3)c(Br)n12 do in these assays?
LmPK inh: -18%; TbPYK inhibitor: -9%; FBPA Giardia inh: -11%; Shiga toxin inh: 78*; RE007 growth inh: -25%; CHX counter: 52*

What do the screens show for `CCOc1ccccc1NCc1nnc(-c2ccccc2)o1`?
LmPK inh: 2%; TbPYK inhibitor: 5%; FBPA Giardia inh: -3%; Shiga toxin inh: 11; RE007 growth inh: 19%; CHX counter: 15*

Results for O=C(CN1CCN(C2CCCCC2)C(=O)C1=O)Nc1ccc(Cl)cc1 ?
TbPYK inhibitor: -3%

What do the screens show for `CC(=O)NCCc1nc2cc(NC(=O)c3ccc(Cl)cc3)ccc2n1C`?
LmPK inh: 1%; TbPYK inhibitor: 0%; FBPA Giardia inh: 1%; Shiga toxin inh: 64*; RE007 growth inh: 1%; CHX counter: 24*

What do the screens show for `O=C(N/N=C/c1ccccc1F)c1cccc(NC(=O)c2ccccc2Cl)c1`?
LmPK inh: 6%; TbPYK inhibitor: -4%; FBPA Giardia inh: 8%; Shiga toxin inh: 56*; RE007 growth inh: 2%; CHX counter: 26*

Results for Cc1cc2nc(-c3cccnc3SCC(=O)NCc3ccco3)[nH]c2cc1C ?
LmPK inh: inconclusive; TbPYK inhibitor: -2%; FBPA Giardia inh: inconclusive; Shiga toxin inh: 42; RE007 growth inh: -25%; CHX counter: 21*

How did Cc1c(C(=O)NCC2CCCO2)oc2ccccc12 (stereo not given) do in these assays?
TbPYK inhibitor: 1%; RE007 growth inh: -1%

How did O=C(Nc1ccc(F)cc1F)C1CCN(S(=O)(=O)c2ccc3[nH]c(=O)ccc3c2)CC1 do in these assays?
TbPYK inhibitor: -7%
